Bioassay records: PubChem, National Center for Advancing Translational Sciences (NCATS)
AmpC inh detg = blocks E. coli AmpC beta-lactamase in detergent assay; P00811; AmpC hydrolysis of nitrocefin, absorbance 480 nm, 0.01% Triton; Potency, µM (highest dose often 114 µM), without a hit: at the highest dose activity change, negative = inhibition, hits mostly inhibitors; actives 0.041% (n = 370,000); AID 485294;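 also: 0% = no-compound wells and -100% = no-enzyme wells; nearly all actives have a fitted effect of over 25% in size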
Target sequence (P00811 whole entry, looked up): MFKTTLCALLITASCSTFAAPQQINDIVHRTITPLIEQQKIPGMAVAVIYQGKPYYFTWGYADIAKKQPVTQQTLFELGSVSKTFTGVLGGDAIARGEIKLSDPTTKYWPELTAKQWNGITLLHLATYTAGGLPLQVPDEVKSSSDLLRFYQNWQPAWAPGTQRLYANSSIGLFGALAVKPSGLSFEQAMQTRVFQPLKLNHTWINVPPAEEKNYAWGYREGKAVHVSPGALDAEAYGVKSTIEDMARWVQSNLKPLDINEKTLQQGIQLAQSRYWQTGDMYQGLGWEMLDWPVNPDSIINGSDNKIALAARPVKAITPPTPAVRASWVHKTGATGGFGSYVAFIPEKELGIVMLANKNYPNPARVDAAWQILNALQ
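AmpC (5.3 nM in the dispensed reagent) in 20 mM phosphate pH 7.0 with 0.01% (detergent screen) or 0.0001% Triton X-100 was preincubated with compounds for 15 min at room temperature. Nitrocefin was then added from an 800 uM solution, and hydrolysis was followed at 480 nm.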
Pf growth 48h = inhibits P. falciparum growth in the first generation, 48 h; actives 5.9% (n = 310,000); AID 504832; P. falciparum luciferase growth in erythrocytes, 48 h; Potency, µM (top dose mostly 28.7 µM), for the others: at the highest dose activity change, negative = inhibition, hits mostly inhibitors
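Luciferase-expressing parasites in RBCs, 2% Hct / 0.1% parasitemia final; RPMI 1640 + 0.5% Albumax; 37 C, 5% CO2, one generation; luminescence read-out, lower signal = inhibition.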
AMA1 RON2 block = inhibitors of Plasmodium falciparum AMA1-RON2 interaction; AlphaScreen AMA1-biotinylated RON2 peptide binding; Potency, µM (highest dose often 58.2 µM), for inactives: top-dose activity change, negative = inhibition, actives largely listed as inhibitors; actives 0.2% (n = 360,000); AID 720542;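 also: 0% = vehicle wells and -100% = peptide control; nearly all actives have a fitted effect of over 45% in size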
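AMA1 (3D7) with his tag at 25 nM final met compounds first, then biotinylated RON2 peptide at 25 nM; detection used donor plus acceptor beads, 10 µg/mL apiece, read by AlphaScreen after 30 min at room temperature.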
HCV inh = inhibitors of hepatitis C virus infection; actives 3.4% (n = 340,000); Huh7.5.1 HCVcc-Cre infection, luciferase reporter, 44 h; AID 651820; Potency, µM (titrated, usually from 41.8 µM), for inactives: at the highest dose activity change, negative = inhibition, hits mostly inhibitors
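Antiviral activity was scored by luciferase reporter output from cells infected with HCVcc-Cre (~0.5 moi) in presence of compound, 44 h infection period, cells seeded 1,000/well 4 h prior.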
Pf growth 96h = P. falciparum growth inhibition at 96 hour, primary screen for plastid delayed-death inhibitors; P. falciparum luciferase reporter growth, 96 h; AID 504834; actives 6.9% (n = 320,000); Potency, µM (titrated, usually from 28.7 µM), for inactives: at the highest dose activity change, negative = inhibition, hits mostly inhibitors
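96 h incubation, 37 C, 5% CO2, of luciferase-reporter P. falciparum-infected RBCs (2% hematocrit, 0.05% parasitemia final) with test compounds; endpoint luminescence.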
AmpC inh no detg = AmpC beta-lactamase inhibition without detergent. P00811. AID 485341. Potency, µM (series often up to 57.1 µM), for inactives: top-dose activity change, negative = inhibition, actives largely listed as inhibitors. actives 0.52% (n = 330,000). AmpC nitrocefin hydrolysis, absorbance 480 nm, 0.0001% Triton;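 also: plate controls were no compound for no effect and no enzyme for full effect; nearly all actives have a fitted effect of over 20% in size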
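AmpC (5.3 nM in the dispensed reagent) in 20 mM phosphate pH 7.0 with 0.01% (detergent screen) or 0.0001% Triton X-100 was preincubated with compounds for 15 min at room temperature. Nitrocefin was then added from an 800 uM solution, and hydrolysis was followed at 480 nm.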
* marks the source's active call; other numbers are inactive results; ? = inconclusive; . = not tested or not shown; [ ] = remark or other dose. This is a sample that favours compounds with a hit; in the whole collection about 11% have one here. Calls follow the shape of the dose curve; as a rule, active = well fitted curve in the direction sought with a large enough effect; inconclusive = small, poorly fitted or top-dose-only effect, or another doubt; inactive = no such curve, though single readings can be large; an effect the other way counts as inactive or inconclusive. Unless noted, % is scaled to controls: 0 for no effect and ±100 for the full control effect; potency is read from the fitted curve at half-maximal effect.

SMILES	AmpC inh detg	Pf growth 48h	AMA1 RON2 block	HCV inh	Pf growth 96h	AmpC inh no detg
CC1(C)CC[C@]2(C(=O)O[C@@H]3OC(CO)[C@@H](O)[C@H](O)[C@H]3O)CC[C@]3(C)C(=CCC4[C@@]5(C)CC[C@H](O[C@@H]6OC(C(=O)O)[C@@H](O)[C@H](O)[C@H]6O)C(C)(C)C5CC[C@]43C)[C@@H]2C1 (stereo partly specified)	.	.	-3%	4%	.	193%
Cc1ccc(N2CC(c3nnc(Cc4ccc(F)cc4Cl)o3)CC2=O)cc1 (stereo unspecified)	0%	.	.	.	.	.
COc1cccc(O)c1CN1CCC(C(=O)Nc2ccc(-c3cccc(C)c3)cc2)CC1	5%	4.1µM*	-16%	1µM*	4.1µM*	-25%
COC1CC2CCC(C)[C@](O)(O2)C(=O)C(=O)N2CCCCC2C(=O)OC(C(C)CC2CCC(O)C(OC)C2)CC(=O)C(C)/C=C(/C)C(O)C(OC)C(=O)C(C)CC(C)C=CC=C/C=C\1C (stereo partly specified)	.	3.8µM*	.	.	1.9µM*	.
Nc1nc2[nH]cc(CCc3ccc(C(=O)NC(CCC(=O)O)C(=O)O)cc3)c2c(=O)[nH]1 (stereo unspecified)	.	0.67µM*	.	.	1.3µM*	.
O=C(CSc1ncccn1)N/N=C/c1cccc(OC2CSC2)c1	6%	5%	-24%	5%	12µM*	1%
Cc1ccc(-c2csc(NC(=O)/C=C/c3cccs3)n2)cc1C	7%	?	5%[2.32 µM]	11µM*	?	-34%
CCN(CC)S(=O)(=O)c1ccc(NCCCn2ccnc2)c([N+](=O)[O-])c1	4%	?	-14%	4%	?	17%
Cc1cc(C)c2c(CC(=O)Nc3ccccc3C(F)(F)F)coc2c1	-3%	.	.	.	.	.
COc1ccc(-c2nnc(SCC(=O)N(Cc3ccccc3)C(C)(C)C)o2)cc1OC	4%	12µM*	-2%	?	.	-3%
S=C(NCc1ccco1)Nc1cc(-c2ccccc2)[nH]n1	-2%	25%	22%	?	30%	16µM*
C#CCOCCOCCOCCNc1nc(N2CCN(C(=O)CCCCCCCCCCNC(=O)[C@H]([C@@H](C)CC)n3cc(CCCCN=C(N)N)nn3)CC2)nc(N2CCN(C(=O)CCCCCCCCCCNC(=O)[C@H](CO)n3cc(CCCCCN)nn3)CC2)n1	-6%	5.2µM*	?	?	5.2µM*	178%
O=C(CCNS(=O)(=O)c1ccc2c(c1)CCCC(=O)N2)NCc1ccccc1Cl	16%	.	.	.	.	.
COc1ccc(CN2CCNC(=O)C2CC(=O)N(C)Cc2nccn2C)cc1OC (stereo unspecified)	7%	9%	29%	6%	3%	-6%
C#CC[N+](C)(C)CCCCCCCC	0%	3.7µM*	-24%	-17%	?	1%
CCN(CC)CCNC(=O)c1cc2cc3ccc(OC)cc3nc2o1	-1%	-1%[0.00184 µM]	-1%	-17%	1%	-6%
CCc1ccccc1NC(=O)c1nnn(CC(=O)Nc2c(C)cc(C)cc2C)c1N	0%	.	.	.	.	.
CCN(CC)C(=O)CSc1nc(-c2ccc(C)cc2)nc2c1Cc1c(CO)cnc(C)c1O2	-2%	.	.	.	.	.
Cc1sc(NC(=O)c2ccco2)nc1-c1ccccc1	-9%	28%	-2%	14µM*	157%	-14%
COc1ccc(CCn2nnnc2C(CC(C)C)N2CCN(c3ncccn3)CC2)cc1OC (stereo unspecified)	?	.	0%	17%	2%	24%
Cc1cccc(C)c1NC(=O)CSc1nnc(Cn2nnc(-c3ccccc3)n2)n1-c1ccccc1	-1%	9.3µM*	-14%	?	-17%	35%
Cc1ccc(Cl)cc1N1CCN(C(=O)c2ccc(NC(=O)c3nsc4ccccc34)cc2)CC1	0%	.	.	.	.	.
COc1ccccc1N(C)S(=O)(=O)c1ccc(C(=O)N(C)Cc2ccc(Cl)s2)cc1	9%	12µM*	-1%	?	?	-6%
CC(Oc1ccc2c(=O)c(-c3ccc(Cl)cc3)c(C(F)(F)F)oc2c1)C(=O)O (stereo unspecified)	4%	10µM*	11%	21%	29%	0%
Cc1c(O)nc2ccccn2c1=O	-13%	0%	-4%	4%	73%	-5%
SMILES	AmpC inh detg	Pf growth 48h	AMA1 RON2 block	HCV inh	Pf growth 96h	AmpC inh no detg
CCOC(=O)[C@@H]1[C@H]2COc3ccccc3[C@H]2N2C(=O)N(c3cccc(Cl)c3)C(=O)[C@@]12C	-10%	0%	-4%	-2%	?	-2%
COc1ccc(-c2noc(C3CCCN(C(=O)c4ccccc4OC)C3)n2)cc1 (stereo unspecified)	?	-13%	-15%	?	?	111%
CCC(C)Nc1sc(S(=O)(=O)CC)nc1S(=O)(=O)c1ccc(C)cc1 (stereo unspecified)	22%	.	.	.	.	.
COc1ccc(NC2CCCN(C(=O)CCN3CCCC3=O)C2)cc1 (stereo unspecified)	2%	13%	13%	-10%	?	-3%
CN(CCOc1ccc(Cl)cc1)C(=O)c1cccc(S(=O)(=O)N2CCN(Cc3ccccc3)CC2)c1	.	.	-10%	2.5µM*	.	.
CCC(=O)N1c2ccccc2CC1C(=O)NCCc1ccc(SC)cc1 (stereo unspecified)	17%	.	.	.	.	.
C=CCn1c(SCC(=O)NC)nc2sc3c(c2c1=O)CCC3	2%	?	-2%	19%	.	-4%
CCOC(=O)N1CCN(C(=O)CSc2ccccc2)CC1	-13%	.	15%	0%	19%	-16%
COc1ccc2sc(N(CCCN(C)C)C(=O)c3ccc(S(=O)(=O)N4CCCc5ccccc54)cc3)nc2c1	0%	7.4µM*	-29%	?	8.3µM*	214%
COC(=O)c1ccc(C)c(NC(=O)c2ccc(CN3CCc4ccccc4C3)cc2)c1	2%	-7%	2%	-16%	9.3µM*	-2%
Cc1csc(SCC(=O)Nc2cc(S(=O)(=O)N3CCOCC3)ccc2N2CCOCC2)n1	6%	?	8%	1%	?	61%
CC(=O)Nc1sc2c(c1C#N)CC(C)(C)NC2(C)C	5%	9%	28%	-10%	.	-15%
CC(C)C(=O)Nc1ccc(N2CCCC2)cc1	-1%	.	-14%	-8%	4.1µM*	72%
Cc1ccccc1NC(=O)c1c(C)oc2ccc(O)c(CN3CCOCC3)c12	-2%	.	.	.	.	.
COc1ccc(C2=CC(=O)C=CC2=O)cc1	?	9.3µM*	.	.	10µM*	32µM*
Cc1cc(C)cc(OCC(=O)OCC(=O)Nc2c(C)n(C)n(-c3ccccc3)c2=O)c1	-5%	11%	30%	1µM*	12%	152%
COc1ccc(-n2c(SCC3OCCO3)nc3c(sc(=S)n3-c3ccccc3)c2=O)cc1OC	?	-19%	11%	?	-56%	127%
O=C(CCl)N(CCc1ccccc1)CCc1ccccc1	4%	12µM*	0%	?	?	-16%
